From PubChem
A selection: hits, their analogues and other compounds. The true share with any hit is near 2.6%.
H9c2 TAG inh: triacylglycerol accumulation inhibition; inhibition, % at 12.5 µM; AID 651582; 230,000 compounds, 0.66% hits; H9c2 cells, Nile Red lipid (TAG) fluorescence; cells loaded with 200 µM oleic acid;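 active means pattern-corrected inhibition of lipid staining of at least 50% with the nuclear-stain viability signal not falling by more than 50%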;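 further: 0% = DMSO wells and 100% = triacsin C control wells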
COUP-TFII inh: NR2F2 (human) inhibition, primary screen; inhibition, % at 8.6 µM; 370,000 compounds, 0.7% hits; HEK293T NGFI-A luciferase reporter, luminescence; P24468; AID 686940;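 active means inhibition above a per-plate cutoff, mean inhibition of test wells between control levels plus 3 SD, cut at about 38% in these data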;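 further: cells cotransfected with COUP-TFII expression vector driving the NGFI-A reporter; 0% = median of COUP-TF2 test wells and 100% = reporter-only cells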
Target sequence (P24468 whole entry, looked up): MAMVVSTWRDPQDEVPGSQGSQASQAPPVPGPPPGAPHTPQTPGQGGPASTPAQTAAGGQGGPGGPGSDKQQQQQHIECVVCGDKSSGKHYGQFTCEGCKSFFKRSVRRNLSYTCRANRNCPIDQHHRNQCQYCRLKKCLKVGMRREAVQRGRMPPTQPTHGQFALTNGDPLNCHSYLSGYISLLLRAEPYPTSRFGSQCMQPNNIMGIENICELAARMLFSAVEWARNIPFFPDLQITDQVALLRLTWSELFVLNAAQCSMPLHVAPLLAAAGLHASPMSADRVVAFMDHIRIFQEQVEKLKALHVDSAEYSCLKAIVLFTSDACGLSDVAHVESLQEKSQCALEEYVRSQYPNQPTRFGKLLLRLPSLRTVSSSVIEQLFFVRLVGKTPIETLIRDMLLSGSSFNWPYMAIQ
697 NFkB inh: inhibitors of the PMA/ionomycin-induced NF-kB reporter in 697 B cells. 697 B-cell NF-kB luciferase reporter, 16 h. inhibition, % at 4 µM. 330,000 compounds, 0.33% hits. AID 435022; in the data active means inhibition above about 35%
Jurkat NFkB inh: lowers PMA/ionomycin-induced NF-kB signal in Jurkat cells | PMA/ionomycin-induced NF-kB luciferase reporter, luminescence | inhibition, % at 4 µM | 330,000 compounds, 0.53% hits; in the data active means inhibition above about 50%
H9c2 protect: modulators protecting cardiomyocytes from myocardial damage; H9c2 cardiomyocytes, H2O2 injury protection, ATPLite, 2 h; protection from H2O2 cell death, % at 20 µM; 360,000 compounds, 0.63% hits; AID 588492;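 active means compounds giving at least 50% protection of heart cells from peroxide-induced death in the single-dose screen, raw or plate-pattern-corrected value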;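 further: 0% = DMSO wells with peroxide and 100% = DMSO wells without peroxide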
Gli-Sufu antag: blocks Gli-Sufu signaling in a luciferase reporter; Sufu-KO-LIGHT fibroblasts, Gli luciferase reporter luminescence; inhibition, % at 5 µM; 340,000 compounds, 0.74% hits;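 active means inhibition above about 55%, limit read from the data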;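 further: 0% = DMSO-treated cells and 100% = wells with medium but no cells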
* = called active by the depositor; / = no result given.

SMILES	H9c2 TAG inh	COUP-TFII inh	697 NFkB inh	Jurkat NFkB inh	H9c2 protect	Gli-Sufu antag
C[C@@]12C(=O)Nc3cc(F)c(F)cc3C(=O)N1[C@H]1c3cc(Cl)ccc3OC[C@@H]1[C@@H]2c1ccccc1	63.0*	/	16.1	14.9	-8.2	17.4
CC(=O)NC(c1ccc(Cl)cc1Cl)c1ccc2cccnc2c1O (stereo not drawn)	/	-8.7	-22.8	46.4	34.9	87.0*
Cc1ccc(N=Nc2ccc(O)c3ncccc23)cc1	86.9*	2.3	/	/	22.9	8.6
COc1ccc(Nc2nc(-c3cccs3)nc3ccccc23)cc1S(=O)(=O)N1CCOCC1	30.4	-3.9	9.3	27.1	67.3*	-0.2
COC(=O)[C@]12C[C@H](CC(=O)N3CCCCC3)C(=O)N(CCC3=CCCCC3)C1=C[C@H](C1CCCC1)O[C@@H]2C	/	-9.6	/	/	/	/
CC(C1=CCCCC1)c1cnn(C)c1 (stereo not drawn)	/	-18.7	/	/	/	/
O=C(COC(=O)c1ccc([N+](=O)[O-])s1)Nc1ccc(Cl)cn1	/	13.5	8.7	12.5	54.8*	-8.0
CN(C)c1ccc(C=c2c3ccccc3n3c2c2ccccc2[n+]3C)cc1	-33.7	51.2*	/	/	-16.1	44.4
Cc1cc(C)c2sc(N(CCCN(C)C)C(=O)c3ccc(S(=O)(=O)N4CCCc5ccccc54)cc3)nc2c1	56.4*	-11.5	-10.4	18.9	-26.9	0.1
CCOc1ccc2[nH]c(=O)c(CN(CCO)C(c3nnnn3C3CCCCC3)C(C)C)cc2c1 (stereo not drawn)	-3.9	-1.3	/	/	102.7*	11.5
S=c1[nH]nc(-c2cc(-c3ccccc3)n[nH]2)n1/N=C/c1ccccc1	2.5	-11.2	-21.7	1.2	-9.1	9.3
Cc1ccc(CNC(=O)c2oc3ccc(S(=O)(=O)N4CCOCC4)cc3c2C)cc1	/	4.5	-10.0	0.0	51.4*	10.6
O=C(CCc1nc2ccccc2c(=O)[nH]1)NNC(=O)c1ccc(Cl)cc1	8.4	-21.5	12.6	-3.8	60.7*	-2.4
C=CCOC(=O)C1=C(C)N=c2sc(=C3C(=O)N(CC(=O)O)c4ccccc43)c(=O)n2C1c1ccc(OC)cc1 (stereo not drawn)	/	21.0	/	/	/	/
CCc1cc2c(SCC(=O)Nc3ccc(NC(C)=O)cc3)ncnc2s1	5.9	17.6	13.8	8.2	-2.9	0.5
COC(=O)[C@]12C[C@H](CC(=O)N3CCSCC3)C(=O)N(Cc3ccc4c(c3)OCO4)C1=C[C@H](C(C)C)O[C@@H]2C1CC1	/	18.5	/	/	/	/
OC[C@@H]1CN(Cc2ccc(-c3ccccc3)cc2)C[C@H](n2cnc3c(NCc4ccco4)ncnc32)O1	20.3	52.1*	/	/	-0.1	/
Cc1ccc(C)c(C(=O)Nc2cc(C)nn2-c2nc(C)cc(C)n2)c1	2.0	2.6	-12.3	24.3	50.2*	10.3
C/C(=N\O)C(C)(C)Nc1cccc(F)c1	-9.3	4.8	3.8	-10.4	0.0	-0.4
O=C1c2ccccc2C(=O)N1CCCCSc1nc2ccccc2c(=O)n1CCCN1CCOCC1	-30.0	-2.6	6.4	6.5	58.6*	18.9
Cc1ccc(CNC(=O)OC(C)(C)C)c(/C=C/S(=O)(=O)NCCc2ccccc2)c1	/	32.8	/	/	/	/
CN(CCOC(=O)c1cc2ccccc2o1)C1CN(Cc2cn(Cc3ccccc3C(F)(F)F)nn2)S(=O)(=O)C1 (stereo not drawn)	/	1.2	/	/	/	/
CCCn1c(=O)c2[nH]c(-c3ccc(OCC(=O)Nc4ccc(C#N)cc4)cc3)nc2n(CCC)c1=O	-38.8	-10.1	23.1	2.7	94.5*	-7.5
COCC#Cc1ccc(CC[C@H]2O[C@H]3CC[C@@H](CO)O[C@H]3C[C@H]2n2cc(C3CC3)nn2)cc1	/	-2.5	/	/	/	/
CCN(CC)CCCNC(=O)c1cc2cc(Cl)ccc2nc1N	/	4.0	/	/	/	/
SMILES	H9c2 TAG inh	COUP-TFII inh	697 NFkB inh	Jurkat NFkB inh	H9c2 protect	Gli-Sufu antag
COc1ccc(C(=O)COc2ccccc2C(N)=O)cc1	5.2	-6.5	-1.6	-0.7	69.2*	-4.4
CSc1ccc(-c2csc(N3CCC(C(N)=O)CC3)n2)cc1	/	-14.9	/	/	/	/
Cn1c(=O)c2c(nc(NCc3ccc4c(c3)OCO4)n2Cc2ccccc2F)n(C)c1=O	-33.5	0.4	-8.1	21.8	-16.9	42.3
O=C(Cc1ccc(Cl)cc1)N1CCN(c2ccc(F)cc2)CC1	/	-6.2	-21.7	-34.2	0.5	-10.4
C=C1CCN(C(C)C(=O)OC)S(=O)(=O)c2ccccc21 (stereo not drawn)	55.4*	-16.7	-8.3	-5.2	-3.5	-27.0
Cc1nc(OCc2ccccc2)c2ccccc2n1	-9.9	6.5	-9.6	13.3	51.0*	12.2
CCOC(=O)N1CCN(Cc2ccc(O)c3ncccc23)CC1	/	3.7	-8.5	3.4	/	26.2
Clc1ccc(-n2c(Cc3cccs3)nnc2SC/C=C/c2ccccc2)cc1	/	3.1	/	/	/	/
COCC(=O)N[C@H]1C[C@@H]2O[C@H](CO)CC[C@@H]2O[C@@H]1CCc1ccc(-c2ccccc2)cc1	/	-1.1	/	/	/	/
